From PubChem
D2 antag: HTS Assay for Allosteric Antagonists of the Human D2 Dopamine Receptor: Primary Screen for Antagonists | D(2) dopamine receptor (Homo sapiens), P14416 | HEK293 TREx D2 cells, calcium flux, dopamine EC80 | inhibition, % at 10 µM | hit rate 2% among 340,000 | AID 485344, 2010; in the data active = inhibition above about 30%; inactive = below that, where a call was filed
Target sequence (P14416 whole entry, looked up): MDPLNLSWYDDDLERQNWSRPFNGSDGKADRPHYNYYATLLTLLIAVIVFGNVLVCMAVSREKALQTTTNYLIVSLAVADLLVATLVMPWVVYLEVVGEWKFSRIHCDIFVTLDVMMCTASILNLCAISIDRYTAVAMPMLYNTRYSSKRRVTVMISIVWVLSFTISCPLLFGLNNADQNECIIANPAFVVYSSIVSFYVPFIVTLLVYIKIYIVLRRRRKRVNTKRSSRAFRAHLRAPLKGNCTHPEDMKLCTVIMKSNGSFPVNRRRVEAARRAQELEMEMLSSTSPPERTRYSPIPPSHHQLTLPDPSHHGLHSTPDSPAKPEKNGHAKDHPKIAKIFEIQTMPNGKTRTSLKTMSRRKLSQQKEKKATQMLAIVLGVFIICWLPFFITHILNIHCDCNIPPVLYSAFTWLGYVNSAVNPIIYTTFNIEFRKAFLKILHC
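Measurement of antagonist activity uses fluorescent calcium dye in inducible HEK293 T-REx D2 cells: 10 s baseline, compound addition with 180 s read, EC80 dopamine addition with a further 180 s read.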
D2 PAM-1: HTS Assay for Positive Allosteric Modulators of the Human D2 Dopamine Receptor: Primary Screen for Potentiators; HEK293 T-REx D2, calcium flux, EC20 dopamine potentiation; potentiation, % at 10 µM; hit rate 0.34% among 340,000;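 active = potentiation over 3 SD above the plate norm, cut at about 30% in these data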
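Potentiation of an EC20 dopamine calcium response is measured in a force-coupled, tetracycline-inducible Hek293 Trex D2 line. Compound-only kinetic reads over 180 s flag agonists before dopamine addition.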
D2 ag-1: Beta-Arrestin HTS for Positive Allosteric Modulators of the Human D2 Dopamine Receptor: Agonists; activation, % (no concentration beside the values); hit rate 0.084% among 360,000; DiscoveRx PathHunter D2 beta-arrestin, luminescence, 90 min; 100% = 57 uM dopamine signal; AID 624465, 2012; in the data active = activation above about 40%
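Agonist mode: compounds alone added to overnight-plated D2 PathHunter cells for 90 min at 37 C, with 57 uM final dopamine (EC100) defining full response. Beta-arrestin recruitment detected by chemiluminescent reagent, read after 1 h at ambient temperature.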
D2 PAM-2: Beta-Arrestin HTS for Positive Allosteric Modulators of the Human D2 Dopamine Receptor: Potentiators; D(2) dopamine receptor (Homo sapiens), P14416; DiscoveRx D2 beta-arrestin cells, luminescence, 90 min; 100% = 57 uM dopamine signal; potentiation, % (no concentration beside the values); hit rate 0.23% among 360,000; in the data active = potentiation above about 50%
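PathHunter beta-arrestin assay in DiscoveRx D2 cells. Compounds were added with an EC20 of dopamine (50 nM final) for 90 min at 37 deg C. Luminescence was read 1 h after detection reagent, with 57 uM dopamine as the EC100 control.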
D2 ag-2: HTS Assay for Allosteric Agonists of the Human D2 Dopamine Receptor: Primary Screen for Agonists | D(2) dopamine receptor (Homo sapiens), P14416 | HEK293 T-REx D2 cells, calcium flux agonist mode | activation, % at 2 µM | hit rate 0.53% among 340,000;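 active = activation over 3 SD above normal in the single-dose calcium agonist read, cut at about 30% in these data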
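Agonism is scored from calcium flux in a force-coupled, inducible HEK293 cell line expressing D2, read kinetically for 180 s after compound addition against dopamine controls.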
Hits are given with their value; – = inactive; ? = inconclusive; · = no result given. Most compounds without a hit are left out; they make up all but 2.4% or so of the library.

SMILES	D2 antag	D2 PAM-1	D2 ag-1	D2 PAM-2	D2 ag-2
COc1ccc(-c2noc(CN(C)S(=O)(=O)c3c(C)cc(C)cc3C)n2)cc1OC	·	–	·	·	–
Cc1ccc(Cl)cc1-n1ncc2c(N3CCN(Cc4ccccc4)CC3)ncnc21	·	–	·	·	·
Cc1ccc(C(=O)c2oc3ccccc3c2NC(=O)COc2ccccc2C)cc1	·	–	·	·	–
Cc1cc(/C(N)=N/OC(=O)c2ccc(Cl)cc2)no1	–	–	–	–	–
CC(C)(C)c1ccc2c(c1)N(CC(=O)O)C(=O)CO2	–	–	–	–	–
O=C(COC(=O)c1ccc(F)c(S(=O)(=O)N2CCOCC2)c1)c1ccc(Br)cc1	36	38	–	–	–
OCC1CCCCN1CC(O)COC(c1ccc(F)cc1)c1ccc(F)cc1 (stereo not drawn)	31	–	–	–	–
N#Cc1cnn(-c2ccccc2)c1NC(=O)c1ccccc1F	–	80	–	–	–
O=C1c2oc3ccccc3c(=O)c2C(c2cccnc2)N1CCCN1CCOCC1 (stereo not drawn)	35	–	–	–	–
CN(C)CCNC(=O)c1ccc(CS(=O)(=O)c2c(Cl)cccc2Cl)o1	–	–	–	–	–
COc1ccc(Cc2c(C)nn(-c3nc(C)c(C(=O)Nc4ccc(C)cc4C)s3)c2C)cc1	·	–	·	·	–
COc1ccc(C(OCC(O)CN(C)C2CCCCC2)c2ccc(OC)cc2)cc1 (stereo not drawn)	–	–	–	–	–
CC(=O)N1CCN(c2ccccc2NC(=O)c2ccc3ccccc3c2)CC1	46.3	–	–	–	–
Oc1oc(-c2ccccc2)nc1C=NCc1ccncc1	30.7	–	–	–	–
CCOC(=O)c1cccc(NC(=O)CNS(=O)(=O)c2cccs2)c1	–	44	–	–	–
Cc1cccc(NC(=O)CCCCCN2C(=O)c3ccccc3C2=O)n1	34.5	–	–	–	–
Clc1cccc(-c2cc3nc4c(c(N5CCN(c6cnccn6)CC5)n3n2)CCCC4)c1	41	–	–	–	–
COc1ccc(NS(=O)(=O)c2ccc(C(=O)N(C)Cc3ccc(C)o3)cc2)cc1	·	·	–	–	·
Cc1ccc(C(=O)O/N=C/c2c(N3CCOCC3)n(C)c3ccccc23)cc1	–	–	?	85	–
CCOc1cccc(C(=O)N(Cc2ccc(N(C)C)cc2)CC2CCCO2)c1 (stereo not drawn)	·	–	·	·	–
O=c1c(O)c(-c2cccs2)oc2ccccc12	–	–	–	–	42
Cc1ccc(NC(=O)C2CCCCC2)cc1C	36.2	–	–	–	–
COc1cc(/C=C2\S/C(=N/S(=O)(=O)Cc3ccccc3)NC2=O)c([N+](=O)[O-])cc1OC	·	–	–	–	·
CC(C)N(Cc1ccccc1)C(=O)Cn1ncc2c3ccccc3n(Cc3ccccc3)c2c1=O	·	–	·	·	–
CCOC(=O)Cn1cnc2c(nnn2-c2ccc(F)cc2)c1=O	31.9	–	–	–	–
SMILES	D2 antag	D2 PAM-1	D2 ag-1	D2 PAM-2	D2 ag-2
COc1ccccc1CNC(=O)c1ccc(CSc2nc3ccncc3n2Cc2cccc(F)c2)cc1	·	–	·	·	–
COC(=O)CCNCCSc1nnc(-c2ccco2)n1Cc1ccccc1	33	–	–	–	–
Cc1ccc(C)c(-c2nnc(NC(=O)c3ccco3)o2)c1	41	–	–	–	–
COc1ccc(NC(=O)CN(C)C(=O)c2ccccc2OC)cc1	–	–	–	–	–
COc1ccc(C(CNC(=O)c2cc(F)c(F)c(F)c2F)N2CCOCC2)cc1 (stereo not drawn)	40	–	–	–	–
Cc1ccc(OCC(=O)NCCNC(=O)c2cnccn2)cc1	–	–	–	–	–
CCOc1ccc(C(=O)Cn2c(=O)n3nc(CCn4nc(C)cc4C)nc3c3cc(OC)c(OC)cc32)cc1	·	–	·	·	–
COCOc1cccc(CN2CCC(C)(Oc3cccc(OC)c3)C2)c1 (stereo not drawn)	·	·	–	–	·
O=C(O)CC1S/C(=N\N=C2CCCCCCC2)N(c2ccccc2)C1=O (stereo not drawn)	–	–	–	–	–
c1cnc2ccc(C(c3nnnn3C3CCCCC3)N3CCCCC3)cc2c1 (stereo not drawn)	–	42	–	–	–
COc1ccc(/C=C/C(=O)Nc2ccccc2)cc1OC	30	–	–	–	–
NC(=O)CN1CCN(c2ccccc2F)CC1	–	–	–	–	–
N/C(=N\OC(=O)c1cc(Cl)ccc1Cl)c1cccnc1	·	–	?	73	·
CC1CCCCN1C(=O)Cn1nnc(-c2cccnc2)n1 (stereo not drawn)	32	–	–	–	–
Cc1cc(C)c2c(=O)n(CC(=O)NCCCN3CCOCC3)sc2n1	–	–	–	–	–
O=C(COC(=O)c1cccc(S(=O)(=O)N2CCCCC2)c1)NCc1cccc(Cl)c1	·	·	–	–	·
COc1ccc(C2CC(c3ccccc3)=NN2C(=O)COC(=O)c2cc(S(=O)(=O)N3CCOCC3)ccc2Cl)cc1 (stereo not drawn)	32.1	–	–	–	–
Cc1nc(-c2cccc(S(=O)(=O)N3CCOCC3)c2)cs1	35	–	–	–	–
COc1ccc(-c2cc(C(=O)NC3CCCC3)c3ccccc3n2)cc1OC	·	·	–	–	·
CC1=C(C#N)C(=O)NC(=O)/C1=C/c1ccc(-c2ccc(S(N)(=O)=O)cc2)o1	–	37	–	–	–
CC1(C)CC(=O)C/C(=N\NC(=O)C2CC23CCC3)C1 (stereo not drawn)	47	–	–	–	–
Cc1ccc(Sc2ccc(CN3CCCC3)cc2[N+](=O)[O-])cc1	36	–	–	–	–
COc1ccc(-c2cc(C(=O)Nc3ccn(Cc4ccc(C)cc4)n3)no2)cc1OC	·	–	·	·	·
Cc1onc(-c2ccccc2Cl)c1C(=O)O/N=C(\N)c1ccccc1	–	–	43	?	–
N#CCCn1c(O)c(N=NC(=O)CNC(=O)c2cccs2)c2ccccc21	–	–	–	–	–
COC(=O)CN1C(=O)COc2ccc(Cl)cc21	–	–	–	–	–
CCCCn1c(NC(=O)c2ccccc2)c(C#N)c2nc3ccccc3nc21	38	–	–	–	–
